Reference: ChEMBL document CHEMBL1201862, “PubChem BioAssay data set” (2004)
Out of some 53,000 sequences screened, about 4,900 (9.2%) were called active. No stated cut-off is given here; in the data, active = GI50 up to about 1.1 µM and inactive = higher. The entries come from a sample that favours actives as a whole. Entries with a potency or affinity are not part of this list.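 Results reflect a 48-hour exposure of cells in 96-well plates to compound at five concentrations. GI50 marks 50% less growth.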

The substances below were run on NCI-H522 (assay: NCI tumour cell line growth inhibition, 48 h).
MERCURIC CHLORIDE, CHEMBL1374360 was tested, and the GI50 was 518 nM.
DICHLORODIPHENYLSTANNANE, CHEMBL1088185 showed a GI50 of 1000 nM.
With DIBUTYLDICHLOROSTANNANE, CHEMBL1088184 the GI50 was 130 nM.
